“And” between values parts separate entries of the source, which are not always exact repeats. Identical values can stand only once. Inconclusive results are not listed. The source made the active and inactive calls. Calls come from the whole dose curve; as a rule, active = well fitted curve in the direction sought with a large enough effect; inconclusive = small, poorly fitted or top-dose-only effect, or another doubt; inactive = no such curve, though single readings can be large; an effect the other way counts as inactive or inconclusive.
Key:
[1] = qHTS of pediatric cancer cell lines to identify multiple opportunities for drug repurposing: Primary screen for NB-EBc1 cells (AID 1347095); note: potency is the fitted concentration of half-maximal effect
Outline: (§1)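 500-1,000 cells/well; 5 h pre-incubation 37 °C/5% CO2; compound pinned; 48 h; CellTiter-Glo, 15 min RT; luminescence. MIPE 11-pt from 0.78 nM, NPC 8-pt from 0.59 nM final. Bortezomib 2.3 µM final as positive control.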

[2] = qHTS of pediatric cancer cell lines to identify multiple opportunities for drug repurposing: Primary screen for U-2 OS cells (AID 1347096); note: nearly all actives have a fitted effect of over 50% in size; note: potency is the fitted concentration of half-maximal effect
Outline: (§2)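 Viability after 48 h compound treatment at 37C, 500-1,000 cells/well, read as ATP luminescence with CellTiter-Glo. Primary screens used 11-point (MIPE, 0.78 nM-46 µM) or 8-point (NPC, 0.59 nM-46 µM) final concentrations; follow-up screens used 11-point dilutions.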

[3] = qHTS of pediatric cancer cell lines to identify multiple opportunities for drug repurposing: Primary screen for Saos-2 cells (AID 1347097); note: nearly all actives have a fitted effect of over 40% in size; note: potency is the fitted concentration of half-maximal effect
Outline: as §1

[4] = qHTS of pediatric cancer cell lines to identify multiple opportunities for drug repurposing: Primary screen for NB1643 cells (AID 1347099); note: nearly all actives have a fitted effect of over 50% in size; note: potency is the fitted concentration of half-maximal effect
Outline: as §1

[5] = qHTS of pediatric cancer cell lines to identify multiple opportunities for drug repurposing: Primary screen for LAN-5 cells (AID 1347100); note: potency is the fitted concentration of half-maximal effect
Outline: as §2

[6] = qHTS of pediatric cancer cell lines to identify multiple opportunities for drug repurposing: Primary screen for BT-12 cells (AID 1347101); note: nearly all actives have a fitted effect of over 25% in size; note: potency is the fitted concentration of half-maximal effect
Outline: (§3)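 Cells (500-1,000/well) rested 5 h, then received compounds for 48 h; metabolically active cells were measured by CellTiter-Glo luminescence. Final concentrations spanned up to 46 µM (MIPE, 11-point) or 0.59 nM-46 µM (NPC, 8-point) in primary screens, 11-point in follow-ups.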

[7] = qHTS of pediatric cancer cell lines to identify multiple opportunities for drug repurposing: Primary screen for Rh18 cells (AID 1347102); note: nearly all actives have a fitted effect of over 65% in size; note: potency is the fitted concentration of half-maximal effect
Outline: as §2

[8] = qHTS of pediatric cancer cell lines to identify multiple opportunities for drug repurposing: Primary screen for OHS-50 cells (AID 1347103); note: nearly all actives have a fitted effect of over 40% in size; note: potency is the fitted concentration of half-maximal effect
Outline: as §3

[9] = qHTS of pediatric cancer cell lines to identify multiple opportunities for drug repurposing: Primary screen for RD cells (AID 1347104); note: nearly all actives have a fitted effect of over 55% in size; note: potency is the fitted concentration of half-maximal effect
Outline: as §1

[10] = qHTS of pediatric cancer cell lines to identify multiple opportunities for drug repurposing: Primary screen for MG 63 (6-TG R) cells (AID 1347105); note: nearly all actives have a fitted effect of over 50% in size; note: potency is the fitted concentration of half-maximal effect
Outline: as §1

[11] = qHTS of pediatric cancer cell lines to identify multiple opportunities for drug repurposing: Primary screen for control Hh wild type fibroblast cells (AID 1347106);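 note: series mostly up to about 46 µM; a drop in luminescence marks cytotoxicity and a rise apparent proliferation; nearly all actives have a fitted effect of over 55% in size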
Outline: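 Cells (500-1,000/well) in growth media were settled 5 h at 37 degrees C, then given compounds for 48 h. Viability was read as CellTiter-Glo luminescence. Primary runs used MIPE at 11 points (0.78 nM-46 µM) and NPC at 8 points (0.59 nM-46 µM); follow-ups used 11 points.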

[12] = qHTS of pediatric cancer cell lines to identify multiple opportunities for drug repurposing: Primary screen for Rh30 cells (AID 1347107); note: series mostly up to about 46 µM; nearly all actives have a fitted effect of over 75% in size
Outline: as §2

[13] = qHTS of pediatric cancer cell lines to identify multiple opportunities for drug repurposing: Primary screen for Rh41 cells (AID 1347108); note: nearly all actives have a fitted effect of over 70% in size; note: potency is the fitted concentration of half-maximal effect
Outline: as §1

[14] = qHTS of pediatric cancer cell lines to identify multiple opportunities for drug repurposing: Confirmatory screen for A673 cells (AID 1347110);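 note: cells exposed to compound for 48 h before the viability read; nearly all actives have a fitted effect of over 65% in size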; note: potency is the fitted concentration of half-maximal effect
Outline: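 Forty-eight-hour viability assay. Follow-up compounds ran at 11-point dilutions; positive control bortezomib at 2.3 uM final, neutral control DMSO.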

[15] = qHTS of pediatric cancer cell lines to identify multiple opportunities for drug repurposing: Confirmatory screen for DAOY cells (AID 1347114); note: nearly all actives have a fitted effect of over 65% in size; note: potency is the fitted concentration of half-maximal effect
Outline: (§4)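 Viability measured as metabolically active cells via CellTiter-Glo luminescence following 48 hours of compound exposure, 11-point dilutions in confirmatory testing. 500-1,000 cells/well plated 5 hours before dosing; controls were DMSO and 2.3 µM bortezomib.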

[16] = qHTS of pediatric cancer cell lines to identify multiple opportunities for drug repurposing: Confirmatory screen for NB-EBc1 cells (AID 1347115);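 note: cells exposed to compound for 48 h before the viability read; nearly all actives have a fitted effect of over 45% in size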; note: potency is the fitted concentration of half-maximal effect
Outline: as §2

[17] = qHTS of pediatric cancer cell lines to identify multiple opportunities for drug repurposing: Confirmatory screen for SJ-GBM2 cells (AID 1347116); note: nearly all actives have a fitted effect of over 60% in size; note: potency is the fitted concentration of half-maximal effect
Outline: as §4

[18] = qHTS of pediatric cancer cell lines to identify multiple opportunities for drug repurposing: Primary screen for SK-N-SH cells (AID 1347098); note: nearly all actives have a fitted effect of over 65% in size; note: potency is the fitted concentration of half-maximal effect
Outline: as §3

[19] = qHTS of pediatric cancer cell lines to identify multiple opportunities for drug repurposing: Confirmatory screen for NB1643 cells (AID 1347109); note: nearly all actives have a fitted effect of over 45% in size; note: potency is the fitted concentration of half-maximal effect
Outline: as §2

[20] = qHTS of pediatric cancer cell lines to identify multiple opportunities for drug repurposing: Confirmatory screen for LAN-5 cells (AID 1347113); note: nearly all actives have a fitted effect of over 65% in size; note: potency is the fitted concentration of half-maximal effect
Outline: as §2

Measured: Potency

N[C@@H](Cc1cc(I)c(Oc2cc(I)c(O)c(I)c2)c(I)c1)C(=O)O
not listed: [14] | [15] | [16] | [17] | [18] | [19] | [20]
inactive: all other assays above

Cc1nc(Nc2ncc(C(=O)Nc3c(C)cccc3Cl)s2)cc(N2CCN(CCO)CC2)n1
active: [2] 18.7 µM and 13.3 µM | [7] 0.0335 µM | [8] 24.3 µM and 12.3 µM | [10] 8.4 nM | [14] 20.8 µM | [15] 16.5 µM
inactive: [1] | [4] | [5] | [12] | [13] | [16] | [17]

NCCCCNCCCN
inactive: [1] | [2] | [6] | [7] | [8] | [9] | [10] | [12]
active: [18] 7.64 µM | [4] 4.18 µM | [13] 23.5 µM

O=c1c(O)c(-c2cc(O)c(O)c(O)c2)oc2cc(O)cc(O)c12
inactive: [1] | [2] | [18] | [4] | [5] | [6] | [7] | [9] | [11] | [12]

Cc1cc2cc3c(C)cc(=O)oc3c(C)c2o1
inactive: [1] | [2] | [3] | [5] | [6] | [7] | [8] | [10] | [12]

O=C1c2ccccc2-c2n[nH]c3cccc1c23
inactive: [2] | [10]
active: [1] 1.05 µM | [18] 5.41 µM | [4] 2.96 µM | [5] 1.66 µM | [8] 21.7 µM

CCC(C)(Oc1ccc(C2(c3ccc(OC(C)(CC)C(=O)O)cc3)CCCCC2)cc1)C(=O)O (centres undefined)
not listed: [3] | [6] | [14] | [15] | [16] | [17] | [19] | [20]
inactive: all other assays above

C[C@]12CCC(=O)C=C1CC[C@@H]1[C@H]2[C@@H](O)C[C@@]2(C)[C@H]1CC[C@]2(O)C(=O)CO
not listed: [4] | [6] | [18]
inactive: all other assays above

O=C(CS(=O)Cc1ccco1)NCC=CCOc1cc(CN2CCCCC2)ccn1 (centres undefined)
not listed: [4] | [14] | [15] | [16] | [17] | [18] | [19] | [20]
inactive: all other assays above

N=C(N)c1ccc2cc(OC(=O)c3ccc(N=C(N)N)cc3)ccc2c1
not listed: [6] | [14] | [15] | [16] | [17] | [18] | [19] | [20]
inactive: all other assays above

Cc1ncc([N+](=O)[O-])n1CC(C)O (centres undefined)
not listed: [11] | [14] | [15] | [16] | [17] | [18] | [19] | [20]
inactive: all other assays above

CC1(C)C(=O)N(CCN2CCC(C(=O)c3ccc(F)cc3)CC2)c2ccccc21
not listed: [4] | [6] | [14] | [16] | [17] | [18] | [19]
inactive: all other assays above

COC(=O)C1=C(C)NC(C)=C(C(=O)OC(C)C)C1c1cccc2nonc12 (centres undefined)
inactive: [1] | [2] | [3] | [5] | [6] | [7] | [8] | [9] | [11] | [12] | [13]

CCN(CC)CCOc1ccc(Cc2ccccc2)cc1
inactive: [1] | [2] | [3] | [4] | [6] | [7] | [10] | [12] | [13]

CCCCCCCCCCCCCCCCCCCCCCO
not listed: [11] | [14] | [15] | [16] | [17] | [18] | [19] | [20]
inactive: all other assays above

O=C1NC(=O)C(c2ccccc2[N+](=O)[O-])=C1Nc1ccc(O)c(Cl)c1
inactive: [1] | [2] | [3] | [7] | [8] | [9] | [11] | [12] | [13]

O=c1c(O)c(-c2ccc(O)cc2O)oc2cc(O)cc(O)c12
inactive: [1] | [2] | [4] | [5] | [6] | [7] | [8] | [9] | [10] | [11] | [12]

CC1=C(C)C(=O)C(C(CCCCCC(=O)O)c2ccccc2)=C(C)C1=O (centres undefined)
inactive: [2] | [3] | [18] | [5] | [7] | [8] | [9] | [10] | [11] | [12] | [13]

COC(=O)N[C@H](C(=O)N[C@@H](Cc1ccccc1)[C@@H](O)CN(Cc1ccc(-c2ccccn2)cc1)NC(=O)[C@@H](NC(=O)OC)C(C)(C)C)C(C)(C)C
not listed: [1] | [14] | [15] | [16] | [17] | [19] | [20]
inactive: all other assays above

CCCCCCCCOc1ccccc1C(=O)Nc1ccc(C(=O)OCC[N+](C)(CC)CC)cc1
active: [3] 29.6 µM
inactive: [1] | [5] | [8] | [10] | [11] | [13]

CCOC(=O)C1=C[C@@H](OC(CC)CC)[C@H](NC(C)=O)[C@@H](N)C1
not listed: [1] | [14] | [15] | [16] | [17] | [18] | [19] | [20]
inactive: all other assays above

CCCOc1ccc2nc(NC(=O)OC)[nH]c2c1
inactive: [18] | [7] | [11] | [12]
active: [1] 0.001 µM | [3] 0.0299 µM | [6] 123 nM and 30.6 nM | [8] 61.7 nM and 13.7 nM | [14] 1.17 µM | [15] 0.928 µM | [17] 1.47 µM

Cc1ccc(NC(=O)c2ccc(CN3CCN(C)CC3)cc2)cc1Nc1nccc(-c2cccnc2)n1
active: [18] 34.4 µM | [8] 17.4 µM | [15] 16.5 µM
not listed: [1] | [6] | [9] | [20]
inactive: all other assays above

C=C(c1ccc(C(=O)O)cc1)c1cc2c(cc1C)C(C)(C)CCC2(C)C
active: [8] 3.89 µM
not listed: [1] | [17]
inactive: all other assays above

OC(CN1CCN(c2cccc(Cl)c2)CC1)C(c1ccccc1)c1ccccc1 (centres undefined)
active: [3] 18.7 µM | [18] 15.2 µM | [8] 24.3 µM
inactive: [2] | [7] | [11] | [12] | [13]

Cc1cc(=O)c2c(O)c3c(O)cc(=O)c4c3c3c(cc(O)c1c23)C(C)(C)C=4O
inactive: [7] | [11]
active: [1] 5.8 µM and 418 nM | [3] 1.46 µM and 2.09 µM | [4] 1.16 µM and 2.35 µM | [5] 2.59 µM and 5.26 µM | [8] 1.51 µM and 2.43 µM | [9] 2.06 µM and 3.72 µM | [10] 920 nM and 4.69 µM | [13] 18.7 µM

O=c1oc2cc(O)ccc2s1
inactive: [1] | [2] | [5] | [6] | [7] | [8] | [10] | [11] | [12] | [13]

Nc1ccn([C@@H]2O[C@H](CO)[C@@H](O)C2O)c(=O)n1 (some centres undefined)
active: [14] 16.5 µM
not listed: [1]
inactive: all other assays above

Oc1ccc(OCc2ccccc2)cc1
not listed: [1] | [14] | [15] | [16] | [17] | [19] | [20]
inactive: all other assays above

NC(=NCc1ccccc1)NC(=O)c1nc(Cl)c(N)nc1N
inactive: [2] | [3] | [18] | [5] | [6] | [7] | [8]
active: [4] 9.35 µM | [9] 26.4 µM

Nc1ccc(S(N)(=O)=O)cc1
not listed: [1] | [11] | [14] | [15] | [16] | [17] | [19] | [20]
inactive: all other assays above

CCCCc1ccc2nc(NC(=O)OC)[nH]c2c1
inactive: [4] | [7] | [12]
active: [1] 1 nM and 106 nM | [3] 9.3 nM and 29.9 nM | [5] 0.0118 µM | [8] 15.3 nM and 61.7 nM | [19] 0.657 µM | [14] 0.329 µM | [20] 8.27 µM | [15] 0.185 µM | [16] 1.47 µM | [17] 3.29 µM

C=CCc1cc(OC)c(O)c(C(=O)NCCO)c1
not listed: [1] | [6] | [14] | [15] | [16] | [17] | [19] | [20]
inactive: all other assays above

O=C(O)c1cn(-c2ccc(F)cc2)c2cc(N3CCNCC3)c(F)cc2c1=O
not listed: [1] | [14] | [15] | [16] | [17] | [19] | [20]
inactive: all other assays above

CN1CCC(=C2c3ccccc3CCc3sccc32)CC1
inactive: [2] | [3] | [5] | [10] | [11] | [12] | [13]
active: [18] 13.6 µM | [8] 12.3 µM

— PubChem BioAssay (NCATS)
